# Screen size: about 330,000 compounds; about 7,700 (2.3%) were called active. Inconclusive results (about 26%) are left out. Calls come from the whole dose curve; as a rule, active = well fitted inhibition curve with a large enough effect; inconclusive = small, poorly fitted or top-dose-only effect, or effect the other way; inactive = flat fitted curve, though single readings scatter. The full list was thinned out, with actives kept by preference.
# Assay: qHTS screen for small molecules that inhibit ELG1-dependent DNA repair in human embryonic kidney (HEK293T) cells expressing luciferase-tagged ELG1; note: nearly all actives have a fitted effect of over 55% in size
# Conditions: HEK293T ELG1-luciferase reporter, luminescence, 16 h, DNA damage induced by 5-fluorouridine; series mostly up to 46.1 µM; activity change, negative = inhibition: at the top concentration
# Outline: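 5-Fluorouridine DNA damage + compound/DMSO, 2,000 cells/well, 16 h, 37 °C/5% CO2. ONE-Glo, 30 min RT, luminescence. Readout = decrease in reporter signal.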
# % is set by controls: 0 for no effect and ±100 for the full control effect; potency is the fitted concentration of half-maximal effect.
Compound,"activity change, negative = inhibition",Potency
CCc1cccc(NC(=O)CCCN2C(=O)C(c3ccccc3)Oc3cccnc32)c1 (configuration not stated),-11.3% (inactive),–
COc1ccc(-c2noc(C(C)NS(=O)(=O)c3ccc(NC(C)=O)cc3)n2)cc1 (configuration not stated),-13.9% (inactive),–
Cc1cccc(N2C(=O)N3[C@H](c4ccc(F)cc4)[C@@H]4C(=O)N(C5CCCCC5)C(=O)[C@@H]4[C@]3(Cc3ccccc3)C2=O)c1,-2.6% (inactive),–
COc1cccc(OC)c1C(=O)NC(=S)NCc1ccco1,14% (inactive),–
Cc1ccc(S(=O)(=O)NCc2ccc(C(=O)NC3CCC(C)CC3)cc2)cc1 (configuration not stated),0.703% (inactive),–
Cn1c(=O)oc2cc(S(=O)(=O)N3CCC(C(=O)Nc4ccc(OC(F)(F)F)cc4)CC3)ccc21,9.71% (inactive),–
O=C(COC(=O)c1c2c(nc3ccccc13)/C(=C\c1cccs1)CCC2)Nc1ccccc1Cl,–,16.4 µM (active)
N#Cc1ccccc1S(=O)(=O)N1CCN(Cc2c(O)ccc3ccccc23)CC1,-3.58% (inactive),–
COCCOC(=O)C1=C(C)N=c2s/c(=C\c3cccs3)c(=O)n2C1c1cccs1 (configuration not stated),–,14.6 µM (active)
CC1=C(C(N)=O)C(c2ccc(Br)cc2)n2ncnc2N1 (configuration not stated),0% (inactive),–
Cc1cc(C)c(S(=O)(=O)NCC(c2ccc3c(c2)OCO3)N2CCOCC2)c(C)c1 (configuration not stated),-0.27% (inactive),–
CC(Sc1nnc(-c2ccccc2F)n1C1CC1)C(N)=O (configuration not stated),2.76% (inactive),–
CC(C)c1ccc(Cc2nnc(NCCCO)[nH]c2=O)cc1,-0.109% (inactive),–
COc1ccc(NC(=O)CN(C)C(=O)c2cc(-c3ccc(C)o3)nc3ccccc23)cc1,–,20.6 µM (active)
CN1CCN(CCC(=O)N/N=C/C=C2\N(C)c3ccccc3C2(C)C)CC1,10.6% (inactive),–
CC1CCCCC1NC(=O)Cn1cnc2c1c(=O)n(C)c(=O)n2C (configuration not stated),9.25% (inactive),–
CCc1ccc(OCC(=O)N(Cc2ccccc2)C2CCS(=O)(=O)C2)cc1 (configuration not stated),-4% (inactive),–
COc1ccc(C2=NN(C(=O)CSc3nc(=O)n4ccc(C)cc4n3)C(c3ccc(C)cc3)C2)cc1 (configuration not stated),-11.2% (inactive),–
CC(C)Cn1c(N)c(C(=O)NCc2cccs2)c2nc3ccccc3nc21,–,9.2 µM (active)
O=C(NCC1CCCO1)c1cc(-c2ccccc2)nc2ccccc12 (configuration not stated),-17.2% (inactive),–
Cc1cccc(NC(=O)c2sc3nc4c(c(-c5ccco5)c3c2N)CCC4)c1,-2.91% (inactive),–
NC(=O)c1ccc(Nc2ccc3c(c2)CCC3)c([N+](=O)[O-])c1,–,11.6 µM (active)
COCCn1c(SCC(=O)Nc2cc(OC)ccc2OC)nc2c(c1=O)SC(C)C2 (configuration not stated),-7.11% (inactive),–
CC(NC(=O)COC(=O)CCC(=O)c1ccc(Cl)cc1)c1ccccc1 (configuration not stated),2.29% (inactive),–
COc1ccc(NC(=O)CN(C)C(=O)c2cccc(S(=O)(=O)N3CCN(c4ccccc4)CC3)c2)cc1,-24.7% (inactive),–

Compound,"activity change, negative = inhibition",Potency
O=c1c2[nH]c3ccc(Cl)cc3c2ncn1Cc1ccccn1,3.64% (inactive),–
COC(=O)CSC1=C(C#N)C(c2ccccc2OC)C(C(=O)OC)C(=O)N1 (configuration not stated),2.99% (inactive),–
Cc1ccccc1SCC(=O)OCC(=O)N1CC(=O)Nc2ccccc21,0% (inactive),–
CCN(C(=O)COC(=O)CCC(=O)c1cccs1)C1CCCCC1,0% (inactive),–
CCOc1ccccc1OCC(=O)Nc1ccccc1C(=O)NC1CC1,-13.3% (inactive),–
CCn1ccnc1CN(C)C(=O)c1cc(COc2ccc(-n3cncn3)cc2)on1,1.51% (inactive),–
COc1ccc(C(CNC(=O)COc2ccc([N+](=O)[O-])cc2)N2CCCCC2)cc1 (configuration not stated),18.2% (inactive),–
COc1cccc(C(=O)NCCS(=O)(=O)NCC2CCCO2)c1 (configuration not stated),13.3% (inactive),–
COC(=O)C(C)Sc1nc2c(c(=O)n(C)c(=O)n2C)n1Cc1cccc(C)c1 (configuration not stated),5.21% (inactive),–
Cc1ccc(OCC(=O)N/N=C\c2ccco2)c(C)c1,20.9% (inactive),–
O=C(Nc1cc(Cl)cc(Cl)c1)C(NCCCO)c1ccccc1 (configuration not stated),-4% (inactive),–
CC1CC(=O)Nc2ccccc2N1C(=O)COc1ccc2cc(Br)ccc2c1 (configuration not stated),-1.49% (inactive),–
CN1CCN(S(=O)(=O)c2ccc(Nc3ccc(F)cc3)nc2)CC1,0.234% (inactive),–
COc1ccc(/C=C(/NC(=O)c2ccccc2)C(=O)Nc2cccc(C(=O)O)c2)cc1,-13.3% (inactive),–
O=C(CSc1nnc(-c2cccs2)n1-c1ccccc1)NCc1ccco1,-7.53% (inactive),–
CSc1ncccc1C(=O)Nc1ccc(C)cn1,12.8% (inactive),–
C=CCSc1nnc(N2C(=O)C(O)=C(C(=O)c3ccco3)C2c2ccc(F)cc2)s1 (configuration not stated),-9.68% (inactive),–
COc1ccc(C(=O)Nc2ccc(S(=O)(=O)Nc3onc(C)c3C)cc2)cc1OC,4.09% (inactive),–
COc1cccc(C(=O)Nc2nnc(S(=O)(=O)N3CCOCC3)s2)c1,18.7% (inactive),–
CS(=O)(=O)c1ccc2nc(NC(=O)c3ccc(N4CCCC4=O)cc3)sc2c1,-12.2% (inactive),–
Cc1nc(N2CCN(c3ccccn3)CC2)c2c(C)c(C(=O)Nc3ccc(F)c(Cl)c3)sc2n1,–,3.26 µM (active)
COc1cccc(N(CC(=O)NC2CCCCCC2)S(=O)(=O)c2ccccc2)c1,8.34% (inactive),–
CC(CCc1ccccc1)NC(=O)c1cnc(Cl)c(Cl)c1 (configuration not stated),-6.26% (inactive),–
O=[N+]([O-])c1ccc(N2CCN(c3ccc(O)cc3)CC2)c(Cl)c1,–,23.1 µM (active)
CCN(Cc1ccccc1)C(=O)Cc1ccc(OC)c(S(=O)(=O)N2CCOCC2)c1,-2.15% (inactive),–

Compound,"activity change, negative = inhibition",Potency
CCN1C(=O)[C@@H]2[C@@H](c3ccc(-c4ccccc4)cc3)N3CCCC[C@@]3(C(=O)OC)[C@@H]2C1=O,-15.9% (inactive),–
COc1ccc(CCN2C(=O)C(C)=C(C)C2=O)cc1OC,6.36% (inactive),–
COc1cc(C(=O)NCC(=O)N2CC=C(c3ccccc3)CC2)cc(OC)c1OC,0% (inactive),–
O=C(CCNC(=O)c1ccccc1Cl)NN=Cc1ccco1,2.44% (inactive),–
COc1ccccc1C(=O)NCC(=O)OCC(=O)Nc1nnc(-c2ccccc2)o1,18.9% (inactive),–
CC(C)(C)c1ccc(NC(=O)NCc2ccco2)cc1,29.5% (inactive),–
CN(c1ccccc1)S(=O)(=O)c1ccc(Cl)c(C(=O)OCC(=O)NCc2ccco2)c1,10.8% (inactive),–
C[C@H](CO)N1C[C@H](C)[C@@H](CN(C)Cc2ccc(-c3ccccc3)cc2)Oc2ccc(NC(=O)Cn3cnnn3)cc2C1=O,-17.5% (inactive),–
N#CC1=C(N)Oc2c(ccc3cccnc23)C1c1ccncc1 (configuration not stated),–,9.2 µM (active)
Cn1cccc1/C=N/NC(=O)CNc1cccc2ccccc12,–,13 µM (active)
O=C(CSc1nc2ccccc2c(=O)[nH]1)Nc1nc(-c2ccc(Br)cc2)cs1,0% (inactive),–
O=C(/C=C/c1ccccc1)c1ccccc1O,24.6% (inactive),–
Cc1ccc(N(Cc2ccc(C(=O)Nc3ccccc3C(=O)NCc3ccco3)cc2)S(C)(=O)=O)cc1C,–,4.61 µM (active)
CCn1c(SCC(=O)Nc2ccccc2F)nc2c(c1=O)SC(C)C2 (configuration not stated),-13.6% (inactive),–
Cc1nn(-c2ccccc2)c(C)c1NC(=O)COC(=O)c1cc(Cl)ccc1O,11.5% (inactive),–
COC(=O)c1[nH]c2cccc(C)c2c1NC(=O)CN1CCCc2ccccc21,–,18.4 µM (active)
Cc1cc(OCC(=O)NCC(O)c2ccccc2)c2c(C)c(C)c(=O)oc2c1 (configuration not stated),3.77% (inactive),–
COc1cccc(N(CC(=O)Nc2cccc(F)c2)S(C)(=O)=O)c1,0.188% (inactive),–
O=C(NNC(=O)c1cccc(S(=O)(=O)Nc2ccc(Cl)cc2)c1)c1ccc(=O)[nH]c1,1.65% (inactive),–
CSc1cccc(NC(=O)CN2C(=O)COc3ccc(S(=O)(=O)N4CCOCC4)cc32)c1,3.54% (inactive),–
Cc1cc(C)c(OCC(=O)N(Cc2cccs2)C2CCS(=O)(=O)C2)c(C)c1 (configuration not stated),-4.24% (inactive),–
O=C(c1cc2ccccc2o1)N1CCN(S(=O)(=O)c2ccc(Cl)s2)CC1,–,16.4 µM (active)
COc1ccccc1N1CCN(S(=O)(=O)CCNC(=O)c2ccc(OC(C)C)cc2)CC1,–,13 µM (active)
CCCCC(CC)CNCc1cccn1CCN1CCOCC1 (configuration not stated),-7.51% (inactive),–
COCCN(CCOC)C(=S)Nc1ccccc1Cl,6.84% (inactive),–

Compound,"activity change, negative = inhibition",Potency
CC(C)CC1NC(=O)c2cc(Cl)ccc2-n2c1nc1ccccc1c2=O (configuration not stated),8.05% (inactive),–
Clc1ccc2nc(-c3ccccc3)nc(C(Cl)Cl)c2c1,–,2.31 µM (active)
Cc1ccc2cc(C)c(N3CCN(c4ccc(F)cc4)CC3)nc2c1,2.56% (inactive),–
CCOc1ccc(NC(=O)CCC(=O)N/N=C/c2ccc([N+](=O)[O-])s2)cc1,-21.4% (inactive),–
CCCSC(=S)NC1CCS(=O)(=O)C1 (configuration not stated),–,23.1 µM (active)
O=S(=O)(c1ccc(NC(=S)NN=C(C2CC2)C2CC2)cc1)N1CCOCC1,7.52% (inactive),–
COc1ccc(Cl)cc1NC(=O)CN(C)C(=O)c1cc(-c2cccs2)nn1-c1ccccc1,-10.8% (inactive),–
CCCCOc1ccc(C(=O)NN2CCN(C)CC2)cc1,17.4% (inactive),–
O=C(Nc1ccccc1-c1nnn(CC(=O)N2CCN(c3ccccc3)CC2)n1)c1cccs1,–,23.1 µM (active)
CC(=O)c1ccc(N2CCN(C(=O)CCc3ccccc3)CC2)cc1,6.73% (inactive),–
Cc1ccc(-c2ccc(=O)n(Cc3ccc(F)cc3Cl)n2)cc1,-0.564% (inactive),–
CCc1ccc(NC(=O)CSc2nc3ccccc3c(=O)n2CCN2CCOCC2)cc1,–,23.1 µM (active)
CCc1ccc(N(CC)c2ncnc3nc[nH]c23)cc1,–,4.11 µM (active)
COCCOC(=O)c1[nH]c2c(c1C)C(=O)CC(c1ccc(OC)cc1)C2 (configuration not stated),-3.68% (inactive),–
COC(=O)c1cc(NC(=O)c2ccco2)ccc1N1CCOCC1,27.5% (inactive),–
Cc1cccc(C(=O)N[C@H](C(=O)NCc2cccs2)C(C)C)c1,-3.69% (inactive),–
COc1ccccc1/C=C1\SC(=O)N(CCC(=O)N(C)C2CCS(=O)(=O)C2)C1=O (configuration not stated),-1.47% (inactive),–
CN(C)CCn1c2c(c(SCC(=O)NCc3ccccc3)nc1=O)CCC2,13.9% (inactive),–
CCCN(C(=O)c1nc2nccc(C)n2n1)c1c(N)n(Cc2ccccc2)c(=O)[nH]c1=O,7.75% (inactive),–
COc1ccc2oc(=O)cc(-c3cc4ccccc4o3)c2c1,-6.6% (inactive),–
Cc1ccc(NC(=O)C(C)OC(=O)Cc2c[nH]c3ccccc23)cc1S(=O)(=O)N1CCOCC1 (configuration not stated),–,18.3 µM (active)
O=C(c1ccc2nc(N3CCOCC3)sc2c1)N1CCN(c2ccc(Cl)cc2)CC1,-4.91% (inactive),–
